PABP polyA inh – PABP-poly(A) binding inhibition | 1% of 290,000 active | calls only at 35 µM | AID 2014 | PABP-poly(A) RNA binding, fluorescence polarization;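 note: calls also rest on retests at 20 µM and on dose response follow-up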
eIF4E-4G inh – eIF4E/eIF4G interaction inhibition in translation initiation; TR-FRET eIF4E-eIF4GI(517-606) binding, 2 h; 0.37% of 220,000 active; inhibition, % at 21.7 µM; P63073+Q04637; AID 782;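 active = inhibition above about 30%, limit read from the data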
eIF4H FP inh – inhibitors of RNA binding by human eIF4H; AID 2012; eIF4H fluorescence polarization binding assay; inhibition, % at 35 µM; Q15056; 0.94% of 290,000 active;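 note: calls also rest on retests at 20 µM and on dose response follow-up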
PABP1 MLLE inh – blocks PAM2 peptide binding to the PABP1 MLLE domain; inhibition, % at 20 µM; P11940; GST-MLLE / FITC-PAM2 fluorescence polarization; 0.36% of 360,000 active; in the data active = inhibition above about 35%, passing the limit was not always enough
14-3-3 Bad PPI – disrupts binding of bovine 14-3-3 zeta to phospho-Bad peptide. 0.71% of 220,000 active. AID 781. inhibition, % at 21.7 µM. TR-FRET 14-3-3zeta/Dy647-pBad peptide displacement, 1 h. P63103;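 active = inhibition above about 70%, limit read from the data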
Large screens that a line does not name were inactive; [ ] = remark or other dose. This is a sample that favours compounds with a hit; in the whole collection about 1.9% have one here. Unless noted, the rule behind the calls is not given here.

Cc1c(Nc2nc(-c3cccc([N+](=O)[O-])c3)cs2)c(=O)n(-c2ccccc2)n1C	14-3-3 Bad PPI 87.8
C#Cc1ccc(C(=O)NCc2ccc(N3CCCC3=O)cc2)cc1	PABP polyA inh active
C=CCn1c(CSc2ccccc2[N+](=O)[O-])n[nH]c1=S	PABP polyA inh active, eIF4H FP inh 84.0 (no result: eIF4E-4G inh, 14-3-3 Bad PPI)
CC(C)C(=O)Nc1ccnc(-c2cccnc2)n1	none
CN1c2ccccc2Oc2nnc(Cl)cc21	none
Cc1ccc(CSc2ccc(-c3ccco3)nn2)cc1	none
COc1ccccc1-c1csc(NC(=O)c2ccc(N3C(=O)CCC3=O)cc2)n1	none
O=C(/C=C/c1ccc(OCCCF)cc1)Nc1ccnc(-c2cccnc2)n1	PABP polyA inh active, eIF4H FP inh 101.5
Cc1ccc(-c2cc(-c3ccccc3)c(C#N)c(N)n2)o1	PABP polyA inh active, eIF4H FP inh inconclusive
CC(=O)COC(=O)C1CCN(S(=O)(=O)c2cc([N+](=O)[O-])ccc2Cl)CC1	none
COc1ccc(NC(=O)c2ccc(COCC(F)(F)C(F)F)cc2)cc1	PABP polyA inh active, eIF4H FP inh active
Cc1ccc(-c2cc(C(=O)NCc3ccco3)c3ccccc3n2)o1	PABP polyA inh active, eIF4H FP inh 85.6
CSc1nsc2nc(=O)c(/C=C3\C(C)=Nc4ccc(C)cc43)c(N)n12	eIF4H FP inh inconclusive
O=C(O)c1cn[nH]c1-c1cccc([N+](=O)[O-])c1	eIF4H FP inh 98
c1csc(-c2nc3ccccn3c2NC2CCCCC2)c1	none
CCOC(=O)N1CCN(C(=O)CSCc2nc(-c3ccccc3C)oc2C)CC1	none
CSc1ccc(C2C(C(=O)c3ccco3)=C(O)C(=O)N2c2nnc(SC)s2)cc1 (centres undefined)	PABP polyA inh inconclusive, eIF4H FP inh inconclusive (no result: eIF4E-4G inh, 14-3-3 Bad PPI)
COCC(C)n1c(C)cc(C(=O)COC(=O)c2ccc3c(c2)NC(=O)CS3)c1C (centres undefined)	PABP1 MLLE inh 39
Cc1ccccc1C1C(C#N)=C2N=C(N)c3c(sc4c3CCCCC4)N2C2=C1C(=O)CC(C)(C)C2 (centres undefined)	eIF4H FP inh 114
COc1ccc(Cl)cc1NC(=O)CN(C)C(=O)c1ccc(-n2cncn2)cc1	none (no result: PABP polyA inh, eIF4E-4G inh, eIF4H FP inh, 14-3-3 Bad PPI)
C=C(C)C(=O)N1CC2(CC(c3cccc(NC(=O)/C=C\C=C/C)c3)=NO2)C[C@H]1C(N)=O (some centres undefined)	none
CCOc1ccccc1NC(=O)NCCCCc1ccccc1	none (no result: eIF4E-4G inh, 14-3-3 Bad PPI)
O=C(COC(=O)CCC(NC(=O)OCc1ccccc1)C(=O)OCC(=O)Nc1ccccc1)Nc1ccccc1 (centres undefined)	PABP polyA inh active
O=S1(=O)c2ccc(Br)cc2N2CCC[C@@H]2CN1Cc1ccccc1	none (no result: PABP polyA inh, eIF4E-4G inh, eIF4H FP inh, 14-3-3 Bad PPI)
COc1ccc(Nc2ncccc2C(=O)NCc2ccccc2)cc1	none
O=Cc1cccn1-c1ncc(Br)cn1	none
COc1ccc(CNc2nc(S(=O)(=O)c3ccccc3)c(Cl)s2)cc1OC	PABP polyA inh active, eIF4H FP inh 53.8
O=[N+]([O-])c1ccc(C2=NN(c3ccccc3)C(c3ccco3)C2)cc1 (centres undefined)	PABP polyA inh active, eIF4H FP inh 104
O=C(O)c1ccc(CN2C(=O)c3ccc(C(=O)O)cc3C2=O)cc1	none (no result: eIF4E-4G inh, 14-3-3 Bad PPI)
CCOc1ccc(NC(=O)CN(C)C(=O)c2cc([N+](=O)[O-])ccc2Sc2ccccc2)cc1OCC	none (no result: PABP polyA inh, eIF4E-4G inh, eIF4H FP inh, 14-3-3 Bad PPI)
CCN(C(=O)COC(=O)COc1ccc(Cl)c(C)c1)C1CCS(=O)(=O)C1 (centres undefined)	none (no result: PABP polyA inh, eIF4E-4G inh, eIF4H FP inh, 14-3-3 Bad PPI)
O=C1CSC(=S)N1/N=C/c1ccc(O)c(O)c1O	PABP polyA inh active, eIF4E-4G inh 84, eIF4H FP inh 80, 14-3-3 Bad PPI 96
Cc1cccc(NC(=O)CN2NS(=O)(=O)c3ccccc3C2=O)c1	none
O=C(O)CN1C(=O)/C(=C\c2cc(Br)ccc2OCc2ccc(Cl)cc2)SC1=S	none (no result: eIF4E-4G inh, 14-3-3 Bad PPI)
O=C(Nc1ccc(-c2cn3ccccc3n2)cc1)c1cccs1	none
COc1cccc(OC)c1C(=O)N1CCN(Cc2ccc3c(c2)OCO3)CC1	14-3-3 Bad PPI 97[fluorescence artefact?]
CCOC(=O)C1=C(O)/C(=C/N(C)C)N=C1C	PABP polyA inh active, eIF4H FP inh 89.2
COc1ccc(C2/C(=C(/O)c3ccc(Br)cc3)C(=O)C(=O)N2C)cc1 (centres undefined)	none (no result: eIF4E-4G inh, 14-3-3 Bad PPI)
C[C@@H]1CCCCO[C@@H](CN(C)Cc2ccncc2)[C@@H](C)CN([C@H](C)CO)C(=O)c2cc(NC(=O)c3ccccc3)ccc2O1	none (no result: PABP polyA inh, eIF4E-4G inh, eIF4H FP inh, 14-3-3 Bad PPI)
O=C(N/N=C/c1cc2c(cc1[N+](=O)[O-])OCO2)c1cccnc1	PABP polyA inh active, eIF4H FP inh 85
Cn1c(SCC(=O)Nc2ccc3[nH]c(=O)[nH]c3c2)nnc1-c1ccccc1	none (no result: eIF4E-4G inh, 14-3-3 Bad PPI)
CC(C)c1ccc(NC2CCCN(C(=O)c3cnsn3)C2)cc1 (centres undefined)	none (no result: eIF4E-4G inh, 14-3-3 Bad PPI)
Cn1cc(Br)c(C(=O)NC2CCCCCC2)n1	eIF4H FP inh 80 (no result: eIF4E-4G inh, 14-3-3 Bad PPI)
COc1cc(/C=N/NC(=O)C2c3ccccc3Oc3ccccc32)ccc1O	eIF4E-4G inh 41
CN1CCC(N(C)S(=O)(=O)c2ccc(NC(=O)COc3ccc(F)cc3Cl)cc2)CC1	PABP polyA inh active (no result: eIF4E-4G inh, 14-3-3 Bad PPI)
O=C(CCN1C(=O)/C(=C/c2ccccc2)SC1=S)NNC(=O)c1cccnc1	none
C/C(CC(=O)NC1CCCC1)=N\NC(=O)C1CCCCC1	14-3-3 Bad PPI 97
Cc1cnc2c(N)cc(C)c(C)c2c1	none (no result: PABP polyA inh, eIF4E-4G inh, eIF4H FP inh, 14-3-3 Bad PPI)
COc1ccccc1NC(=O)c1cc2cc(Br)ccc2cc1O	eIF4H FP inh 80.2
Cc1ccc2nc3c(cc(C#N)c(=O)n3CC3CCCO3)c(=O)n2c1 (centres undefined)	PABP polyA inh active, eIF4H FP inh 32 (no result: PABP1 MLLE inh)
CC12CCCC[C@@H]1CCC1C2CCC2(C)C1CC[C@@]2(O)CNCCO (some centres undefined)	none (no result: eIF4E-4G inh, 14-3-3 Bad PPI)
COc1cc(Sc2ccc(C)cc2)c(OC)cc1N	14-3-3 Bad PPI 75.9
O=S(=O)(NCCCCNS(=O)(=O)c1ccc(F)cc1)c1ccc(F)cc1	none (no result: PABP polyA inh, eIF4E-4G inh, eIF4H FP inh, 14-3-3 Bad PPI)
O=C(Nc1ccc(N2CCOCC2)cc1)c1csc([C@H]2C[C@H](O)[C@@H](CO)O2)n1	none (no result: PABP polyA inh, eIF4E-4G inh, eIF4H FP inh, 14-3-3 Bad PPI)
COC(=O)c1c(-c2ccc(OC)cc2)sc2ccc(OC)cc12	none (no result: PABP polyA inh, eIF4E-4G inh, eIF4H FP inh, 14-3-3 Bad PPI)
COc1cc2cc3c(N)c(C(=O)Nc4sc(C)c(C)c4C#N)sc3nc2cc1OC	PABP polyA inh active, eIF4H FP inh 89
O=C1C=CC(=O)N1c1ccc(Nc2ccccc2)cc1	PABP1 MLLE inh 41 (no result: PABP polyA inh, eIF4E-4G inh, eIF4H FP inh, 14-3-3 Bad PPI)
O=C(CCN1CCC2CCC(C2)C1)c1ccccc1 (centres undefined)	PABP1 MLLE inh 42.4 (no result: PABP polyA inh, eIF4E-4G inh, eIF4H FP inh, 14-3-3 Bad PPI)

Bioassay records as filed in PubChem BioAssay.
